Assay outcomes deposited in PubChem BioAssay by Paczesny and Yang Labs, IUPUI and University of Michigan.
The full list was thinned out, with hits kept by preference.
ST2 inh: inhibitors of human ST2 (IL1RL1) binding to IL-33, primary screen, biochemical, AlphaLISA | 78,000 compounds, 2.3% hits | inhibition, % for hits at 17 µM | AlphaLISA ST2-Fc/biotin-IL-33 interaction, 1 h; in the data active = inhibition above about 30%
Target sequence (Q01638 whole entry, looked up): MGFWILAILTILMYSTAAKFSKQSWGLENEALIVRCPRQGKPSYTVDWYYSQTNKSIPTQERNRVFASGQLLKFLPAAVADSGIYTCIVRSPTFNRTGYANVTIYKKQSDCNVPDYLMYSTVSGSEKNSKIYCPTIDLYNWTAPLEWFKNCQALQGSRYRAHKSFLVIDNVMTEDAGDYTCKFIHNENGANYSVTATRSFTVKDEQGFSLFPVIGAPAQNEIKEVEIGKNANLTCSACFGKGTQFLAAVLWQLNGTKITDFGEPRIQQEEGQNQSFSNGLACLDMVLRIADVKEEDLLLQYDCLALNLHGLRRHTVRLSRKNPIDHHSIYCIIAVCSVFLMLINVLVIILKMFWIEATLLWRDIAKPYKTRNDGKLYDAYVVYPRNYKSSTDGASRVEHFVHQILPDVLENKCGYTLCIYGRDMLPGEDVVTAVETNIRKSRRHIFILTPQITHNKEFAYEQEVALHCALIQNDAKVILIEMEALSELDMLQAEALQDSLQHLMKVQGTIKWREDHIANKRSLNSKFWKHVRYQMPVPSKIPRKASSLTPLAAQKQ
Starred values were filed as active, the others as inactive; i = inactive.

SMILES	ST2 inh
O=C1CC(c2cccc(Cl)c2)c2cc(Br)c3ccccc3c2N1 (stereo not drawn)	i
CN(Cc1n[nH]c2c1CCCCC2)C(=O)c1cc(COc2ccccc2)[nH]n1	i
CCOc1cc(-c2c(C#N)c(N)n3c(nc4ccccc43)c2C#N)ccc1OC	37.0%*
O=C(NC1CCCC1)c1cc(-c2cccs2)on1	i
COc1ccc(C2CC(c3ccc(Br)cc3)=NN2S(=O)(=O)c2ccccc2)cc1 (stereo not drawn)	34.0%*
COc1ccc(-n2nc3c(c2NC(=O)c2ccccc2C(F)(F)F)CS(=O)C3)cc1 (stereo not drawn)	i
NC(=O)[C@H](Cc1cccs1)NC(=O)C1=C[C@@H](NC(=O)c2ccc(F)c(Cl)c2)[C@@H](O)[C@H](O)C1	i
CCOc1ccc(/C=C2\N=C(c3ccccc3OC)OC2=O)cc1OCC	34.0%*
COC(=O)C1=C(C)NC2=C(C(=O)CC(c3ccccc3Cl)C2)C1c1ccccc1OC (stereo not drawn)	i
CC(C)CNC(=O)c1cc(-c2ccc(Cl)c(Cl)c2)on1	i
CC1CN(C(=O)Cn2cnc3c2c(=O)n(C)c(=O)n3C)CC(C)O1 (stereo not drawn)	95.0%*
COC(=O)[C@@H]1Cc2ncn(Cc3ccc(OC)cc3)c2CN1Cc1ccc(OC)cc1	89.0%*
CC(=O)NC(C)c1ccc(-c2cccc3cnccc23)cc1 (stereo not drawn)	i
COc1ccc(/C=C2/C=C(c3cc(OC)ccc3OC)OC2=O)c(OC)c1	40.0%*
O=[N+]([O-])c1ccc(O)c(C=Nc2ccc3oc(Cc4ccccc4)nc3c2)c1	48.0%*
Cc1cc(-c2cc(N)nc3[nH]ccc23)cnc1N	i
O=C(NCCCN1CCOCC1)c1ccc2c(c1)OCO2	i
CC1(C)CC(=O)C2=C(C1)Nc1ccccc1NC2c1cc(F)ccc1F (stereo not drawn)	i
c1ccc(-c2nnc(-c3cccnc3)o2)cc1	i
CCOC(=O)N1CCC(NCCc2nnc(N)s2)CC1	i
Cc1oc2cc(OC(C)C)ccc2c(=O)c1Oc1ccccc1	i
Cc1ccc(S(=O)(=O)c2nc(-c3ccc(F)cc3)oc2N(C)C)cc1	i
COc1cncc(-c2ccc(F)cc2Cl)c1	i
CC(=O)Nc1nc(C)c(-c2csc(Nc3ccc(Br)cc3)n2)s1	i
COc1ccccc1NC(=O)C1=C(C)Nc2nc3ccccc3n2C1c1ccc(C)cc1 (stereo not drawn)	i
SMILES	ST2 inh
COC(=O)c1ccccc1Sc1c(-c2ccccc2)nc2sccn12	i
CN1CCN(C)C2(CCN(C(=O)c3c[nH]c4cc(Cl)ccc4c3=O)CC2)C1	i
O=C(CSc1nc2c(c(=O)n1-c1ccc(F)cc1)SCC2)Nc1ccccc1F	i
O=C(Nc1ccccc1O)c1ccc([N+](=O)[O-])cc1	i
COc1ccc(OC)c(Nc2nc(-c3sc(N)nc3C)cs2)c1	36.0%*
O=S(=O)(Nc1ccc(Oc2ccccc2)cc1)c1ccc(Cl)cc1	i
Cc1nnc(SCc2ccc(Cl)cc2)[nH]c1=O	i
O=C(C[C@@H]1O[C@H](CNS(=O)(=O)c2ccccc2)[C@@H](O)[C@H]1O)NCc1ccc(F)cc1	i
COc1ccc(NC(=O)N[C@H]2[C@H](O)[C@@H](N3CCC(Cc4ccccc4)CC3)[C@@H]3OC[C@H]2O3)cc1	i
CCN(CC)c1ccc(C=Nc2cc(Cl)ccc2O)c(O)c1	i
CC12CCC3c4ccc(O)c(Br)c4CCC3C1CCC2O (stereo not drawn)	i
CCN(Cc1ccccc1)Cc1ccc(N(C)C)cc1	36.0%*
COc1cc(N2CCC(Cn3cc(CO)nn3)CC2)ncn1	65.0%*
CC(CCc1ccco1)NC(=O)c1ccc(=O)n(C)c1 (stereo not drawn)	i
COc1cccc(C(=O)Nc2ccc([N+](=O)[O-])cc2Br)c1	i
Oc1ccc(-c2csc(Nc3ncccn3)n2)cc1O	44.0%*
O=C(CCc1ccccc1)N1CC(c2cccnc2)C1	i
O=C(CSCc1ccccc1Cl)Nc1ccc(F)cc1	i
Cc1[nH]n(-c2ccc(Cl)cc2)c(=O)c1C=Nc1cccc(Nc2ccccc2)c1	30.0%*
CCOC(CCNC(=O)c1cc2cc3ccc(OC)cc3nc2s1)OCC	i
NNc1nnc2c(n1)[nH]c1ccccc12	31.0%*
CC1CC(C)CN(C(=O)c2ccc([N+](=O)[O-])cc2)C1 (stereo not drawn)	i
C=CCc1ccc(OCCOc2ccc(C=O)cc2OC)c(OC)c1	i
O=C(c1ccccc1[N+](=O)[O-])N1CCN(c2ccccc2)CC1	i
O=C(NCCCc1ccccc1)c1ccccc1F	i
SMILES	ST2 inh
COc1ccc(OCCn2c(=N)n(CC(C)C)c3ccccc32)cc1	i
O=C(Nc1cnn(-c2ccc(C(=O)N3CCN(c4ccccc4Cl)CC3)cc2)c1)C1CCOCC1	i
COc1ccc(NC(=O)c2sc3ccccc3c2Cl)cc1Cl	i
Cc1nc(C2CCNCC2)cc(N(C)Cc2ccsc2)n1	i
O=C(O)[C@@H]1[C@H](C(=O)Nc2cccc3cccnc23)[C@@H]2C=C[C@H]1C2	i
CCCCNc1nc2c(c(=O)n(C)c(=O)n2C)n1Cc1cccc(Cl)c1	i
COc1ccc2oc(=O)c(C(=O)N3CCN(C/C=C/c4ccccc4)CC3)cc2c1	i
O=C(CN(Cc1ccccn1)CC1CCCO1)Nc1nc2ccccc2[nH]1 (stereo not drawn)	i
COc1cc(NC(=O)NC[C@H]2O[C@@H](CO)[C@@H](O)[C@H]2N2CCN(c3cccc(C(F)(F)F)c3)CC2)cc(OC)c1	86.0%*
Cc1cc(N2CCN(C)CC2)nc2ccc(NC(=O)CCC(=O)N3CCCCCC3)cc12	i
Cn1c(=O)cc2c3c(c(Br)ccc31)C(=O)c1ccccc1-2	i
NC(=O)c1ccnc(-c2ccc(F)cc2Cl)c1	i
COC(=O)[C@@H]1Cc2ncn(Cc3ccc(OC)cc3)c2CN1C(=O)c1ccc(OC)cc1	i
Cc1cc([N+](=O)[O-])ccc1NC(NC(=O)c1cccs1)C(=O)c1ccccc1 (stereo not drawn)	35.0%*
Cc1nc2ccccn2c1CN(C)C(=O)CC1(c2cccc(C(F)(F)F)c2)CC(=O)N(C2CC2)C1=O (stereo not drawn)	i
CC1=NN(c2ccc(Cl)c(C(=O)O)c2)C(=O)/C1=C\c1ccc(Br)cc1	i
COc1cc(S(=O)(=O)NCc2ccncc2)ccc1Cl	i
Nc1nc2ccccc2nc1N	i
Cc1ccc(C(=O)N2CCCC2)cc1[N+](=O)[O-]	i
Cc1cccc(Cl)c1N1C(=O)c2ccc(Br)cc2C1=O	i
OCC#CC(O)(c1ccc(F)cc1)c1ccc(F)cc1	i
O[C@@H]1C[C@@H](c2nc(-c3ccncc3)no2)N(Cc2cccc(OC(F)(F)F)c2)C1	i
CC1CC(C)CN(S(=O)(=O)c2ccc(Cl)cc2)C1 (stereo not drawn)	i
N#CC1=C(N)Oc2cc(N)ccc2C1c1ccc(Br)s1 (stereo not drawn)	i
COc1ccc(C2CC(c3cccs3)=NN2C(=O)CSc2cn(C)c3ccccc23)cc1 (stereo not drawn)	i
CCOc1cc(OCC)cc(C(=O)Nc2cccc(-c3nc4ncccc4o3)c2)c1	i
COc1ccc(C2=NN(C(=O)CCC(=O)O)C(c3ccc(Cl)cc3)C2)cc1 (stereo not drawn)	i
FC(F)(F)c1ccc2nnc(-c3ccc(Cl)cc3Cl)n2c1	i
O=C(COc1ccc(Cl)cc1Cl)Nc1cccc(NC(=O)c2ccccc2Cl)c1	i
